The values that follow come from the supplement of paper PMC13380429.

The test has as its system Vero E6 infected with SARS-CoV-2. Description: inhibition of SARS-CoV-2 cytopathic effect; higher = more antiviral protection, active = above 15. The conditions noted are these: 48 h. In general terms: Damage to the host cells serves as the signal in cytopathic effect assays.

Each structure is given as a SMILES string. Unmarked numbers belong to inactive results.

As to `CC1=NN(c2ccccc2)C(=O)C1` [edaravone], the “inhibition of SARS-CoV-2 cytopathic effect” value (“inhibition” below) (1 nM) is 1.36%; the “inhibition” value (8.33 nM) is 0.66%; the “inhibition” value (100 nM) is -0.76%; the “inhibition” value (833.33 nM) is 0.1%; the “inhibition” value (10000 nM) is 3.57%.
In the same order, the values of `CN1C(CSCC(F)(F)F)Nc2cc(Cl)c(S(N)(=O)=O)cc2S1(=O)=O` (stereo not given) [polythiazide] are -0.4%, 0.91%, 3.31%, -0.95% and -1.62%.
In the same order, the values of `O=C(/C=C/c1ccc(O)c(O)c1)OCCc1ccccc1` [caffeic-acid-phenethyl-ester] are -3.4%, -2.75%, -2.14%, 2.36% and 7.5%.
In the same order, the values of `Cc1ccc([N+](=O)[O-])cc1S(=O)(=O)N(C)/N=C/c1cnc2ccc(Br)cn12` are 0.29%, -0.13%, -5.92%, -16.5% and -5.86%.
`Oc1cc(CNC(=S)/C=C/c2cc(O)c(O)c(Br)c2)cc(O)c1O`: the “inhibition” value reads like this: (1 nM) 0.9%; (8.33 nM) 0.99%; (100 nM) 2.87%; (833.33 nM) 5.44%; (10000 nM) 19.8% (active).
Consider `Cc1ccc(S(=O)(=O)Cc2nc(-c3ccc(C(=O)NCc4cccnc4)cc3)oc2C)cc1`, for which the “inhibition” value reads like this: (1 nM) -2.69%; (8.33 nM) -2.16%; (100 nM) -15.4%; (833.33 nM) -19.2%; (10000 nM) -16.4%.
As for `CC(C)(C)c1ccc(C(O)CCCN2CCC(C(O)(c3ccccc3)c3ccccc3)CC2)cc1` (stereo not given) [terfenadine], the “inhibition” value (1 nM) is 1.94%; the “inhibition” value (8.33 nM) is -2.95%; the “inhibition” value (100 nM) was -0.52%; the “inhibition” value (833.33 nM) was -3.56%; the “inhibition” value (10000 nM) was -21.1%.
